In the library only some 2% were active in any assay of this set; here they are far more common.
ID4 binder: binders of human ID4 protein; P47928; small molecule microarray, Flag-ID4 binding, fluorescence F/B; calls only; actives 1.2% (n = 31,000); call rule not given here;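 further: a binder raises fluorescence above local background on the spot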
mut p53 react: re-activators of the mutant p53 pathway | actives 1.5% (n = 28,000) | AID 624151 | activation, % at 9.98 µM | SW480 PUMA-promoter luciferase, p53 mutant reactivation; in the data active means activation above about 52%; inconclusive means no clear call, values can overlap the other calls
STK33 inh: human STK33 kinase inhibition; Q9BYT3; ADP-Glo luminescence, MBP substrate; inhibition, % at 12.5 µM; actives 0.44% (n = 27,000); AID 2322; in the data active means inhibition above about 20%; inconclusive means no clear call, values can overlap the other calls
Target sequence (Q9BYT3 whole entry, looked up): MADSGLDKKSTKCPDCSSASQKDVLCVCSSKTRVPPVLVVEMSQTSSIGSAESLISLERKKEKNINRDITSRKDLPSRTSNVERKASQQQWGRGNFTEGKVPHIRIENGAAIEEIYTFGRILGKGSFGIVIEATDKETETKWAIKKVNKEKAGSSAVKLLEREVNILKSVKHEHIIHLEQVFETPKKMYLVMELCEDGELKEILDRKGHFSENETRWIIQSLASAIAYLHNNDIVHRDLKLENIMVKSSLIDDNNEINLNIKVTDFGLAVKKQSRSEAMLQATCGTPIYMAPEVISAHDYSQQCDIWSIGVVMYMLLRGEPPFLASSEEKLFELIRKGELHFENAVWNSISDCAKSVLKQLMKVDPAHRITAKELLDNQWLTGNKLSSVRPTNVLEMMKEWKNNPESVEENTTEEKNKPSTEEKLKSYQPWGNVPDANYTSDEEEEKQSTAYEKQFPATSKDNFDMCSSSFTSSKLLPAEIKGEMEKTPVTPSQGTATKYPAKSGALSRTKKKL
* hit, by the source's call; i = inactive; ? = inconclusive; · = no result shown; + = active, no number.

SMILES	ID4 binder	mut p53 react	STK33 inh
Cc1cccc(OCC(=O)Nc2cccc(-c3nc4cc(C)ccc4o3)c2)c1	i	86*	-3
O=C(O)c1ccc(NS(=O)(=O)c2cccc(C(=O)Nc3ccccc3)c2)cc1	i	-5	2
N#Cc1cccc(NCCN2CCNC2=O)n1	i	-3	·
CCOC(NC(=O)Nc1ccc(Br)cc1)(C(F)(F)F)C(F)(F)F	·	·	-1
C/C=C/c1ccc2c(c1)O[C@H](CN(C)S(=O)(=O)c1ccccc1OC)[C@H](C)CN([C@@H](C)CO)S2(=O)=O	+	-9	·
C=CC1C(=C)CCC2C1CCC1C(C)(C(=O)O)CCCC21C (stereo unspecified)	i	-38	-13
COc1ccccc1NC(=O)COc1ccc(CO)cc1Cl	i	165*	7
COc1cc2occ(-c3ccc(O)cc3)c(=O)c2c(OC)c1O	·	·	1
Cn1c(SCC(=O)Nc2ccc(Cl)c(Cl)c2)nnc1-c1ccc(Cl)c(Cl)c1	i	-31	2
O=c1c(O)c(-c2ccccc2)oc2cc(O)ccc12	i	-1	32*
C=C1C(=O)O[C@@H]2/C=C(/COC(C)=O)CC/C=C(/CO)CC[C@@H]12	·	·	7
CCn1c(=S)[nH]c2ccccc2c1=O	·	·	5
O=C(NC(=S)NCc1cccnc1)c1ccc(-c2cccc([N+](=O)[O-])c2)o1	i	48	9
O=C(CSc1nc(C(F)(F)F)cc(=O)[nH]1)Nc1ccc(F)cc1	i	-15	-3
Cc1nc(SCC(=O)c2ccccc2)c2sc3nc4c(cc3c2n1)COC(C)(C)C4	i	91*	1
COc1ccc(-c2nc3ccccc3s2)cc1NC(=O)COc1ccc(Br)cc1	i	79*	7
C[C@H]1CN([C@@H](C)CO)C(=O)c2cc(C3=CCCC3)cnc2O[C@@H]1CN(C)S(C)(=O)=O	i	10	·
COc1ccc(N2C(=O)CC(SCC(=O)Nc3c(C)cccc3C)C2=O)cc1 (stereo unspecified)	+	-3	-2
O=C(CSc1n[nH]c(-c2ccco2)n1)N1c2ccccc2Sc2ccccc21	i	3	-2
COc1ccc(OCC(=O)Nc2ccc(C)cc2[N+](=O)[O-])cc1	i	136*	-2
N#CC(C(=O)c1ccco1)c1nc2ccccc2[nH]1 (stereo unspecified)	·	·	67*
COc1ccc(NC(=O)NCc2ccc(C(=O)O)cc2)c(OC)c1	+	-7	-1
N#Cc1cc[n+](CC(=O)c2ccc(NC(=O)c3ccccc3)cc2)cc1	·	·	12
CN(Cc1ccccc1)CC1CC(c2ccccc2)OC(c2ccc(NC(=O)CCCCCCC(=O)O)cc2)O1 (stereo unspecified)	+	·	·
CCn1c(SCC(=O)Nc2cccc(C(F)(F)F)c2)nnc1-c1ccco1	i	21	1
SMILES	ID4 binder	mut p53 react	STK33 inh
CN(C)CCCO[C@H]1[C@@H](C(O)CO)OC2OC(C)(C)O[C@@H]21 (stereo partly specified)	·	·	1
Cc1ccc2ccc(C(Nc3ccccn3)c3ccc(Cl)c(Cl)c3)c(O)c2n1 (stereo unspecified)	i	-28	-1
C/C=C/c1ccc2c(c1)O[C@H](CN(C)S(=O)(=O)c1ccc(F)cc1)[C@H](C)CN([C@H](C)CO)S2(=O)=O	i	-13	·
COc1cc(/C=C/c2ccc(OC)cc2OC)cc(OC)c1	i	121*	·
O=C(COc1ccc([N+](=O)[O-])cc1)Nc1cccc2cccnc12	i	64*	4
O=C(Cn1c(COc2ccccc2)nc2ccccc21)N1CCOCC1	i	-12	1
CCCn1nnc(NC(=O)C(C)Oc2ccc(Cl)cc2Cl)n1 (stereo unspecified)	i	-3	3
CCc1ccc(OCC(=O)Nc2ccccc2C(N)=O)c(Br)c1	i	71*	-7
COc1cc2c(c(OC)c1OC)CCc1cc(O)c(O)cc1-2	·	1	21*
COC(=O)c1cccc(NC(=O)CN(c2ccc(F)cc2)S(C)(=O)=O)c1C	i	-1	0
N#CCCCN1C(=O)C(O)(CC(=O)c2ccc(Br)s2)c2ccccc21 (stereo unspecified)	+	-6	-2
CC(C)=CC(=O)CC(O)(c1ccccc1)c1ccccc1	i	4	·
O=C(NC(=S)NCc1cccnc1)c1ccc(-c2cccc(Cl)c2Cl)o1	i	61*	6
CC(=O)c1ccc(NC(=O)CNS(=O)(=O)c2ccc(C(C)(C)C)cc2)cc1	i	-6	0
CC(C)[C@@H]1CC[C@@H](C)C[C@H]1OC(=O)c1ccccc1	·	·	2
Cc1cc(C)cc(OCC(=O)Nc2cccc(-c3nc4ccccc4o3)c2)c1	i	9	5
Cc1ccc2oc(-c3ccc(Cl)c(NC(=O)COc4ccc(C)c(C)c4)c3)nc2c1	i	-9	3
Cc1ccc(NC(=O)CNC(=O)c2ccco2)cc1	i	59*	2
C[C@H]1CN([C@@H](C)CO)C(=O)c2cc(-c3cccnc3)cnc2O[C@@H]1CN(C)C(=O)C1CCOCC1	·	5	·
Cc1cc2c(c(Sc3ccc(Cl)cc3)n1)C(=O)NC2=O	·	·	0
COc1ccc(C(C)=O)c(O)c1	i	3	2
COc1ccc(OCC(=O)Nc2cc(OC)c(Cl)cc2OC)cc1	i	82*	4
COc1cc2c(cc1NC(=O)COc1ccc([N+](=O)[O-])cc1)oc1ccccc12	i	-1	2
Cc1ccc(NC(=O)C(=O)NCc2ccccn2)cc1C	i	94*	1
O=C(COc1ccc([N+](=O)[O-])cc1)Nc1ccc2oc(-c3cccc(Cl)c3)nc2c1	i	12	5
SMILES	ID4 binder	mut p53 react	STK33 inh
Cc1nnc(SCC(=O)NCC2CCCO2)s1 (stereo unspecified)	i	-16	-2
O=C(Nc1cccc(NC(=O)c2ncn[nH]2)c1)c1cccc(Cl)c1	i	8	32*
O=S(=O)(N[C@H]1CCN(Cc2cccc(OCCO)c2)C1)c1cccc2cccnc12	·	·	-1
COc1cc(CNC2CCCC2)ccc1OCC(N)=O	i	4	2
O=S(=O)(c1cccc2cnccc12)N1CCNCC1	i	13	·
C[C@@H]1O[C@@H](O[C@@H]2[C@@H](O)[C@H](O[C@@H]3[C@@H](O)[C@H](C)O[C@@H](O[C@H]4[C@H](O[C@H]5CC[C@@]6(C)C(CC[C@]7(C)C6CC=C6[C@@H]8CC(C)(C)CC[C@]8(C(=O)O)CC[C@]67C)[C@]5(C)CO)OC[C@H](O)[C@@H]4O)[C@@H]3O)O[C@H](CO)[C@H]2O[C@@H]2O[C@H](CO)[C@@H](O[C@@H]3OC[C@@H](O)[C@H](O)[C@H]3O)[C@H](O)[C@H]2O)[C@H](O)[C@H](O)[C@H]1O (stereo partly specified)	·	-10	-3

Screening results (PubChem)
